These results are taken from PubChem BioAssay (Tox21).

Molecules are shown by their SMILES. Records with an inconclusive call do not appear. Values without a mark were called inactive. The call rests on the fitted dose curve; in most records, active means well fitted cell-killing curve with a large enough effect in the repeat runs; inconclusive means weak or mixed curves, or effect the other way; inactive means no such curve, though single readings can be large or run the other way.
On the % scale 0 is the no-effect control and ±100 the full control effect.

A short description of this assay: qHTS assay to identify small molecule antagonists of the sonic hedgehog signaling (Shh) pathway - cell viability counter screen (AID 1259367). Further: nearly all actives have a fitted effect of over 55% in size. Particulars: NIH/3T3 Gli1-Luc viability, CellTiter-Fluor, 24 h; series mostly up to 92.4 µM; viability change, negative = cytotoxic: at the top concentration. The text has this: National Center for Advancing Translational Sciences [NCATS]
NIH Chemical Genomics Center [NCGC]
U.S. Environmental Protection Agency [EPA]
National Institutes of Environmental Health Sciences [NIEHS]
National Toxicology Program [NTP]
U.S. Food and Drug Administration [FDA]
The sonic hedgehog (Shh) pathway is essential for normal embryonic development. Dysregulation of the Shh pathway can cause severe developmental defects in organs. Therefore chemicals that interfere with the pathway are potential developmental toxicants. A cell line designated 3T3Gli1-Luc (DMB/OARSA/CFSAN/FDA, Laurel, MD), a NIH/3T3 derived clone containing stably integrated Gli1-Luc reporter is used to detect chemical interference of the Shh pathway, by changes in the expression of the firefly Luc gene under the control of the Gli1 transcriptional response element. This cell line was used to screen Tox21 libraries for identifying and prioritizing the potential developmental toxicants that interfere Shh pathway. Conditioned medium-stimulated mode was used to screen for chemicals inhibiting Shh signaling. The cytotoxicity of the compounds was tested in parallel by measuring the cell viability using CellTiter-Fluor assay system (Promega, Madison, WI) in the same wells.
Tox21 Assay Protocol Summary:
3T3 Gli1-Luc cells were dispensed at 2,000 per well in 5uL of culture medium into white solid bottom 1536-well plates (Greiner Bio-One, Monroe, NC) using a Multidrop Combi (Thermo Scientific, Waltham, MA) dispenser. The assay plates were incubated at 37 C and 5% CO2 for 4hr, and then 23nL of compounds dissolved in DMSO and positive control were transferred using a Pintool station (Wako, San Diego, CA). The compound transfer was followed by the addition of 1ul conditioned medium or assay buffer using two separate tips of Flying Reagent Dispenser (FRD, Aurora Discovery, San Diego, CA). The assay plates were incubated at 37C and 5% CO2 for 24hr. For viability read, after 23hr of compound treatment, 1uL of CellTiter-Fluor reagent (Promega Corporation, Madison, WI) was added to each well of the assay plates using Flying Reagent Dispenser (FRD, Aurora Discovery, San Diego, CA) and incubated the assay plates at 37C for 1hr. The fluorescence signal was quantified using a ViewLux plate reader (Perkin Elmer, Shelton, CT).
A general note: qHTS replaces the single test concentration by a dilution series.
Turning to `COCCOC(=O)C1=C(C)NC(C)=C(C(=O)OC(C)C)C1c1cccc([N+](=O)[O-])c1` (stereo not given), the “viability change, negative = cytotoxic” value is -19.8% [at 42.5 µM].

On to `COc1ccc(C2CNC(=O)C2)cc1OC1CCCC1` (stereo not given), for which the “viability change, negative = cytotoxic” value was 6.51% [at 42.5 µM].

Consider `CC(C)CC(=O)O`, for which the “viability change, negative = cytotoxic” value was 0.119%.

Turning to `CCCCCCCCSCC`, the “viability change, negative = cytotoxic” value was 2.61%.

As for `CCC(C)NC(N)=O` (stereo not given), the “viability change, negative = cytotoxic” value was -1.36%.

As to `CO[C@@H]1[C@@H](OC(N)=O)[C@@H](O)[C@H](Oc2ccc3c(O)c(NC(=O)c4ccc(O)c(CC=C(C)C)c4)c(=O)oc3c2C)OC1(C)C`, the “viability change, negative = cytotoxic” value was -3.3% [at 42.5 µM].

In the case of `CNC(=O)[C@H]1O[C@@H](n2cnc3c(NCc4cc(Cl)ccc4OCc4cc(C)no4)ncnc32)[C@H](O)[C@@H]1N`, the “viability change, negative = cytotoxic” value was -1.62%.

With `O=C1c2ccccc2C(=O)C1c1ccccc1`, the “viability change, negative = cytotoxic” value is 0.932% [at 42.5 µM].

On to `CCCCCCCCCCl`, for which the “viability change, negative = cytotoxic” value is 1.53%.

As for `COC(=O)[C@@H]1[C@H]2C[C@H]3c4[nH]c5ccccc5c4CCN3C[C@@H]2CC[C@@H]1O`, the “viability change, negative = cytotoxic” value was -2.08% [at 42.5 µM].

For the molecule `CC/C=C\CC1=C(C)CCC1=O`, the “viability change, negative = cytotoxic” value is -4.99%.

For the molecule `C=C(C)C(=O)OCCOP(=O)(O)OCCOC(=O)C(=C)C`, the “viability change, negative = cytotoxic” value is 1.59%.

As to `CCCCOCCOC(=O)COc1nc(Cl)c(Cl)cc1Cl`, the “viability change, negative = cytotoxic” value is 6.51%.

As for `CN=C(NC#N)Nc1ccc(C2=NNC(=O)CC2C)cc1` (stereo not given), the “viability change, negative = cytotoxic” value is -0.853% [at 42.5 µM].

`CCOC(=O)c1ccc(OC(=O)CCCCCN=C(N)N)cc1`: the “viability change, negative = cytotoxic” value is -4.45% [at 42.5 µM].

Turning to `COC(=O)c1ccccc1C(=O)c1ccc(OCCN2CCCCC2)cc1`, the “viability change, negative = cytotoxic” value was -8.32% [at 42.5 µM].

As for `COc1cc2c(cc1OC)C(=O)CC2`, the “viability change, negative = cytotoxic” value was 0.34% [at 42.5 µM].

For `C=C(C)C(=O)OCCN(CC)CC`, the “viability change, negative = cytotoxic” value is 3.17%.

Take `CN(C)C(=O)CNC(=O)Cc1ccccc1`: the “viability change, negative = cytotoxic” value is -1.35% [at 42.5 µM].

With `Cc1cc(NC(=O)C2=C(O)c3ccccc3S(=O)(=O)N2C)no1`, the “viability change, negative = cytotoxic” value is -2.7% [at 42.5 µM].

Regarding `Nc1ccc(S(=O)(=O)Nc2ccc(Cl)nn2)cc1`, the “viability change, negative = cytotoxic” value is -1.36% [at 42.5 µM].

On to `CC(=O)Nc1ccc(S(=O)(=O)Cl)cc1`, for which the “viability change, negative = cytotoxic” value was -3.36%.

As to `O=C(CCNNC(=O)c1ccncc1)NCc1ccccc1`, the “viability change, negative = cytotoxic” value was -2.68% [at 42.5 µM].

Consider `C[C@@H](O)[C@H]1C(=O)N2C(C(=O)O)=C(SCCN=CN)C[C@H]12`, for which the “viability change, negative = cytotoxic” value was 5.86% [at 42.5 µM].

Regarding `O=C(O)c1ccc(Cl)cc1Cl`, the “viability change, negative = cytotoxic” value is -0.0313%.

For `CCOC(=O)CC(=O)c1ccccc1`, the “viability change, negative = cytotoxic” value was -2.17%.

Regarding `O=C(OCc1ccccc1)C(=O)OCc1ccccc1`, the “viability change, negative = cytotoxic” value was 0.666%.

As to `COC(=O)C1CC(=O)C(C(=O)OC)CC1=O` (stereo not given), the viability change, negative = cytotoxic was 1.71% [at 8.39 µM].

On to `Cc1[nH]cnc1-c1ccc(Cl)cc1`, for which the “viability change, negative = cytotoxic” value is -3.95% [at 42.5 µM].

For the molecule `CC(N)C(=O)OC(C)(C)Cc1ccc(Cl)cc1` (stereo not given), the “viability change, negative = cytotoxic” value was -5.59% [at 42.5 µM].

As for `O=S(O)(O)=S`, the viability change, negative = cytotoxic is 1.07% [at 8.39 µM].

As to `O=C1CC(c2ccc(Cl)cc2)CC(=O)N1`, the “viability change, negative = cytotoxic” value is 1.89% [at 42.5 µM].

As for `O=C(O)Cc1cn(-c2ccccc2)nc1-c1ccc(Cl)cc1`, the “viability change, negative = cytotoxic” value is -19.6% [at 42.5 µM].

Consider `O=C(O)c1cc(Cl)cc([N+](=O)[O-])c1Cl`, for which the “viability change, negative = cytotoxic” value was -2.72%.

As for `CC(=C(CCOC(=O)C(C)C)SSC(CCOC(=O)C(C)C)=C(C)N(C=O)Cc1cnc(C)nc1N)N(C=O)Cc1cnc(C)nc1N`, the “viability change, negative = cytotoxic” value is 1.02% [at 42.5 µM].

Consider `N[C@@H](CCC(=O)Nc1ccc([N+](=O)[O-])cc1)C(=O)O`, for which the “viability change, negative = cytotoxic” value is -10.3%.

For `O=C1c2ccccc2C(=O)c2cc(S(=O)(=O)O)ccc21`, the “viability change, negative = cytotoxic” value is 3.24%.

`C=C(C)C(=O)OCc1ccccc1`: the “viability change, negative = cytotoxic” value was 2.69%.

On to `CCCCCCCCCC(C)=O`, for which the “viability change, negative = cytotoxic” value is 0.674%.

`CC(=O)Nc1cccc(C)c1`: the “viability change, negative = cytotoxic” value is 1.11%.
